Laboratory results: the antibiotic and cytotoxicity screens of Wong et al. (2023)
Out of some 39,000 compounds screened, about 500 (1.3%) were called active. For the sample, actives were picked, then their nearest neighbours and some compounds at random.

These molecules were tested on S. aureus RN4220 (assay: growth inhibition call (relative growth <= 0.2)). Conditions: 50 µM.
COc1ccc(NC(=O)N(C)C[C@@H]2OCCCC[C@H](C)Oc3ccc(NC(=O)c4ccccc4)cc3C(=O)N([C@@H](C)CO)C[C@@H]2C)cc1 was tested, and the growth inhibition call was “inactive”. CC(C)NC(=O)Nc1ccc2c(c1)C(=O)N([C@H](C)CO)C[C@H](C)[C@H](CN(C)Cc1ccc(C(=O)O)cc1)O2 was tested, and the growth inhibition call was “inactive”. CCCC[P+](CCCC)(CCCC)Cc1ccc(NC(=O)[C@@H](Cc2ccc3ccccc3c2)N=C(NC2CCCCC2)NC2CCCCC2)cc1 was tested, and the growth inhibition call was “active”. COc1ccc(S(=O)(=O)N(C)C[C@@H]2Oc3ccc(NC(=O)CCN4CCOCC4)cc3CC(=O)N([C@@H](C)CO)C[C@H]2C)cc1 was tested, and the growth inhibition call was “inactive”. O=C(C[C@H]1C[C@@H]2c3cc(NC(=O)NC4CCCC4)ccc3O[C@@H]2[C@H](CO)O1)NCCN1CCCCC1 was tested, and the growth inhibition call was “inactive”. In the case of C[C@@H]1CN([C@@H](C)CO)C(=O)c2cc(NC(=O)Cc3ccccc3)ccc2O[C@@H](C)CCCCO[C@H]1CN(C)Cc1ccc2c(c1)OCO2, the growth inhibition call is reported as “inactive”. For C[C@@H]1CCCCO[C@@H](CN(C)C(=O)C2CCCCC2)[C@@H](C)CN([C@@H](C)CO)C(=O)c2cc(NS(=O)(=O)c3cccs3)ccc2O1, the growth inhibition call was “inactive”. C[C@@H]1CCCCO[C@@H](CN(C)C(=O)Nc2ccc(C(F)(F)F)cc2)[C@@H](C)CN([C@H](C)CO)C(=O)c2cc(NS(=O)(=O)c3cn(C)cn3)ccc2O1 was tested, and the growth inhibition call was “inactive”. With C[C@@H]1CN([C@@H](C)CO)C(=O)Cc2cc(NS(=O)(=O)c3cn(C)cn3)ccc2O[C@@H]1CN(C)CC1CCCCC1 the growth inhibition call was “inactive”. With Cc1noc(C)c1NC(=O)Nc1ccc2c(c1)C(=O)N([C@@H](C)CO)C[C@@H](C)[C@H](CN(C)Cc1ccc(C(F)(F)F)cc1)OCCCC[C@H](C)O2 the growth inhibition call was “inactive”. For C[C@H]1CN([C@@H](C)CO)C(=O)c2cccc(NC(=O)c3cnccn3)c2O[C@@H]1CN(C)Cc1ccncc1, the growth inhibition call was “inactive”. C[C@@H]1CCCCO[C@@H](CN(C)C(=O)c2ccccc2)[C@@H](C)CN([C@H](C)CO)C(=O)c2cc(NC(=O)CCCCCC(=O)Nc3ccccc3N)ccc2O1 was tested, and the growth inhibition call was “inactive”. In the case of COCCOC(=O)N1C(=O)[C@@]2(c3cc(C#CCNC(N)=O)ccc31)[C@H](c1ccccc1OCCO)N1[C@H](c3ccccc3)[C@H](c3ccccc3)OC(=O)[C@H]1[C@@H]2C(N)=O, the growth inhibition call is reported as “inactive”. For COc1c(N2CCNC(C)C2)c(F)cc2c(=O)c(C(=O)O)cn(C3CC3)c12 (configuration not stated), the growth inhibition call was “active”. For C[C@@H]1CN([C@H](C)CO)S(=O)(=O)c2ccc(-c3ccncc3)cc2O[C@H]1CN(C)C(=O)c1ccc2c(c1)OCO2, the growth inhibition call was “inactive”. For C[C@@H]1CN([C@@H](C)CO)C(=O)c2cccc(NS(=O)(=O)c3ccc(F)cc3)c2O[C@@H]1CN(C)S(C)(=O)=O, the growth inhibition call was “inactive”. For CCN1CCN(c2cc3c(cc2F)c(=O)c(C(=O)O)cn3C2CC2)CC1, the growth inhibition call was “active”. In the case of CCC1OC(=O)C(C)C(OC2CC(C)(OC)C(O)C(C)O2)C(C)C(OC2OC(C)CC(N(C)C)C2O)C(C)(O)CC(C)C(=O)C(C)C(O)C1(C)O.CCCCCCCCCCCCCCCCCC(=O)O (configuration not stated), the growth inhibition call is reported as “inactive”. COc1ccc(COC[C@]23N=C4SCc5ccccc5CN4[C@H](c4ccccc4O2)[C@H]3COC(=O)NCCCCCC(=O)NO)cc1 was tested, and the growth inhibition call was “inactive”. In the case of C[C@@H]1CN([C@@H](C)CO)C(=O)c2cccc(NC(=O)c3cnccn3)c2O[C@H]1CN(C)S(C)(=O)=O, the growth inhibition call is reported as “inactive”. OCc1c[nH]c2ccccc12 was tested, and the growth inhibition call was “inactive”. For COc1ccccc1CNC(=O)C[C@@H]1CC[C@H]2[C@@H](COC[C@@H](O)CN2C(=O)Nc2ccc(Cl)cc2)O1, the growth inhibition call was “inactive”. For COc1cccc2c1C(=O)c1c(O)c3c(c(O)c1C2=O)C[C@](O)(C(C)=O)C[C@H]3O[C@H]1C[C@@H](N)[C@@H](O)[C@@H](C)O1, the growth inhibition call was “active”. For c1ccc2c(c1)ccc1cc3c(ccc4ccccc43)cc12, the growth inhibition call was “inactive”. With COc1ccc(S(=O)(=O)Nc2ccc3c(c2)CC(=O)N([C@H](C)CO)C[C@@H](C)[C@H](CN(C)S(=O)(=O)c2ccc(F)cc2)O3)cc1 the growth inhibition call was “inactive”. For C[C@H](CO)N1C[C@H](C)[C@H](CN(C)Cc2ccc(-c3ccccc3)cc2)Oc2c(NS(=O)(=O)c3ccc(F)cc3)cccc2C1=O, the growth inhibition call was “inactive”. For O=C(C[C@@H]1CC[C@H]2[C@@H](COC[C@@H](O)CN2C(=O)Nc2ccc(Cl)c(Cl)c2)O1)NCc1ccc(Cl)c(Cl)c1, the growth inhibition call was “inactive”. O=C(O)CN(CCc1ccccc1)CC(=O)O was tested, and the growth inhibition call was “inactive”. C[C@@H]1CCCCO[C@H](CN(C)Cc2ccc(C(F)(F)F)cc2)[C@H](C)CN([C@@H](C)CO)C(=O)c2cc(N(C)C)ccc2O1 was tested, and the growth inhibition call was “inactive”. With CC(=O)N(C)C[C@H]1Oc2ncc(C#C[C@@H](C)O)cc2C(=O)N([C@@H](C)CO)C[C@@H]1C the growth inhibition call was “inactive”. For Cc1ccc(-c2noc([C@H](C)c3ccc(CC(C)C)cc3)n2)cc1, the growth inhibition call was “inactive”. For C[C@@H]1CN([C@H](C)CO)C(=O)c2cc(-c3ccncc3)cnc2O[C@H]1CN(C)C(=O)Nc1ccc2c(c1)OCO2, the growth inhibition call was “inactive”. For COc1ccc(CN(C)C[C@@H]2Oc3c(NC(=O)c4ccc(-c5nccs5)cc4)cccc3C(=O)N([C@@H](C)CO)C[C@H]2C)cc1, the growth inhibition call was “inactive”. CN1CCN(c2c(F)cc3c(=O)c(C(=O)O)cn4c3c2OCN4C)CC1 was tested, and the growth inhibition call was “active”. For C=C1c2cccc(O)c2C(=O)[C@@H]2C(=O)[C@]3(O)C(=O)[C@@H](C(N)=O)C(=O)[C@@H](N(C)C)[C@@H]3[C@@H](O)[C@H]12, the growth inhibition call was “inactive”. For COC(=O)C1=CC(CCCO)=C[C@@H](c2cccs2)N(Cc2cccc(OC(F)(F)F)c2)C=C1C(=O)OC, the growth inhibition call was “active”. CCC[C@@H]1C[C@@H](C(=O)N[C@H]([C@H]2O[C@H](SC)[C@H](O)[C@@H](O)[C@H]2O)[C@H](C)O)N(C)C1 was tested, and the growth inhibition call was “active”. CCC1OC(=O)CC(O)C(C)C(OC2OC(C)C(O)C(N(C)C)C2O)C(CCN2CC(C)CC(C)C2)CC(C)C(=O)C=CC(C)=CC1COC1OC(C)C(O)C(OC)C1OC (configuration not stated) was tested, and the growth inhibition call was “active”. With COc1ccc(Cc2cnc(N)nc2N)cc1OC the growth inhibition call was “active”. With O=C1O[C@H](c2ccccc2)[C@H](c2ccccc2)N2[C@H]1[C@@H](C(=O)N1CCN(c3ncccn3)CC1)[C@]1(C(=O)Nc3ccc(C#CC4=CCCCC4)cc31)[C@H]2c1ccc(O)cc1 the growth inhibition call was “inactive”. With C[C@H](CO)N1C[C@H](C)[C@@H](CN(C)Cc2ccccc2)Oc2ccc(NC(=O)Cn3cnnn3)cc2CC1=O the growth inhibition call was “inactive”. With C[C@H](CO)N1C[C@H](C)[C@@H](CN(C)C(=O)Nc2ccc(C(F)(F)F)cc2)Oc2ccc(NC(=O)CCC(F)(F)F)cc2C1=O the growth inhibition call was “active”. In the case of CO[C@@H]1[C@@H](O[C@@H]2O[C@H](C)[C@@H](O[C@H]3C[C@@](C)(O)[C@@H](OC(=O)CC(C)C)[C@H](C)O3)[C@H](N(C)C)[C@H]2O)[C@@H](CC=O)C[C@@H](C)[C@@H](O)/C=C/C=C/CC(C)OC(=O)C[C@H]1OC(C)=O (some centres not stated), the growth inhibition call is reported as “inactive”. C[C@@H]1CN([C@H](C)CN(C)C)C(=O)c2cc(NC(=O)Cc3cn(C)c4ccccc34)ccc2O[C@H]1CN(C)S(=O)(=O)c1ccc(Cl)cc1 was tested, and the growth inhibition call was “inactive”. For O=C(C[C@@H]1CC[C@H]2[C@@H](COC[C@@H](O)CN2C(=O)Nc2ccc(C(F)(F)F)cc2)O1)NCCc1ccncc1, the growth inhibition call was “active”. C[C@@H]1CN([C@@H](C)CO)C(=O)c2cc(-c3cccc(C(=O)N(C)C)c3)cnc2O[C@H]1CN(C)S(=O)(=O)c1ccc(F)cc1 was tested, and the growth inhibition call was “inactive”. In the case of Cn1cnc(CCNC(=O)C[C@@H]2CC[C@H]3[C@@H](COC[C@H](O)CN3C(=O)Nc3ccc(C(F)(F)F)cc3)O2)c1, the growth inhibition call is reported as “inactive”. With CC(=O)NCC1CN(c2ccc(N3CCOCC3)c(F)c2)C(=O)O1 (configuration not stated) the growth inhibition call was “active”. COc1cccc(S(=O)(=O)N(C)C[C@H]2OCc3cnnn3CCCC(=O)N([C@@H](C)CO)C[C@@H]2C)c1 was tested, and the growth inhibition call was “inactive”. With C[C@H](CO)N1C[C@H](C)[C@@H](CN(C)Cc2ccc(C(=O)Nc3ccccc3N)cc2)Oc2c(NC(=O)c3nc4ccccc4s3)cccc2C1=O the growth inhibition call was “inactive”. For C[C@@H]1CCCCO[C@H](CN(C)S(=O)(=O)c2cn(C)cn2)[C@H](C)CN([C@H](C)CO)C(=O)c2cc(N(C)C)ccc2O1, the growth inhibition call was “inactive”. Cl.NC1CCN(c2c(F)cc3c(=O)c(C(=O)O)cn(C4CC4)c3c2Cl)C1 (configuration not stated) was tested, and the growth inhibition call was “active”. In the case of C[C@@H]1CN([C@@H](C)CO)S(=O)(=O)c2ccc(C#Cc3ccc(F)cc3)cc2O[C@H]1CN(C)C(=O)CN(C)C, the growth inhibition call is reported as “inactive”. With C[C@@H]1CN([C@H](C)CO)C(=O)c2cc(NS(=O)(=O)c3cn(C)cn3)ccc2O[C@@H](C)CCCCO[C@H]1CN(C)C(=O)Nc1ccc(C(F)(F)F)cc1 the growth inhibition call was “inactive”. With C[C@@H]1CN([C@H](C)CO)C(=O)c2cc(NS(=O)(=O)c3cn(C)cn3)ccc2O[C@@H](C)CCCCO[C@@H]1CN(C)CC1CC1 the growth inhibition call was “inactive”. In the case of NCCCCCNC(=O)[C@@H]1C[C@@H]2C(=O)N[C@@H](CCCCN)C(=O)N2[C@@H]1c1cccc(OCCO)c1, the growth inhibition call is reported as “inactive”. For C[C@H]1CCCCO[C@H](CN(C)CC2CC2)[C@@H](C)CN([C@@H](C)CO)C(=O)c2cc(NC(=O)Nc3ccc(C(F)(F)F)cc3)ccc2O1, the growth inhibition call was “inactive”. With COc1ccc(C=CC(=O)c2ccc(O)cc2O)cc1 the growth inhibition call was “inactive”. In the case of CC1COc2c(N3CCN(C)CC3)c(F)cc3c(=O)c(C(=O)O)cn1c23 (configuration not stated), the growth inhibition call is reported as “active”. Cc1ccc(CNS(=O)(=O)N(C)C)cc1 was tested, and the growth inhibition call was “inactive”. In the case of CNC(CC(C)C)C(=O)NC1C(=O)NC(CC(N)=O)C(=O)NC2C(=O)NC3C(=O)NC(C(=O)NC(C(=O)O)c4cc(O)cc(O)c4-c4cc3ccc4O)C(O)c3ccc(c(Cl)c3)Oc3cc2cc(c3OC2OC(CO)C(O)C(O)C2OC2CC(C)(N)C(O)C(C)O2)Oc2ccc(cc2Cl)C1O.Cl (configuration not stated), the growth inhibition call is reported as “active”. For NNC(=O)c1cc(=S)nc[nH]1, the growth inhibition call was “inactive”. COc1ncc(-c2ccc3c(Nc4cc(Oc5cc(F)cc(F)c5)cc(C(=O)O)c4)c(S(=O)(=O)NC4CC4)cnc3c2)c(OC)n1 was tested, and the growth inhibition call was “active”. With Cc1ccc(-c2c[nH]c(=S)[nH]2)cc1 the growth inhibition call was “inactive”. COc1ccc(S(=O)(=O)Nc2cccc3c2O[C@@H](CN(C)C(=O)NC(C)C)[C@@H](C)CN([C@@H](C)CO)C3=O)cc1 was tested, and the growth inhibition call was “inactive”. For C[C@H]1N(c2cnn(C)c2)C(=O)COC12CCN(S(C)(=O)=O)CC2, the growth inhibition call was “inactive”. OC[C@H]1O[C@@H](OCc2ccccc2)[C@H](O)[C@@H](O)[C@@H]1O was tested, and the growth inhibition call was “inactive”.
